# Results filed as inconclusive are left out. Where a call stands in place of a potency, no number is given. Activity calls are given as the source filed them. Calls come from the whole dose curve; as a rule, active = well fitted cell-killing curve with a large enough effect in the repeat runs; inconclusive = weak or mixed curves, or effect the other way; inactive = flat fitted curve, though single readings scatter.
# Test: Caspase-3/7 induction in HepG2 cells by small molecules, qHTS cell viability counter screen (AID 1346981); note: nearly all actives have a fitted effect of over 30% in size
# Conditions: CellTiter-Fluor fluorescence, 17 h; series mostly up to 92.4 µM
# Description: U.S. Tox21 Program National Center for Advancing Translational Sciences [NCATS] NIH Chemical Genomics Center [NCGC] U.S. Environmental Protection Agency [EPA] National Institutes of Environmental Health Sciences [NIEHS] National Toxicology Program [NTP] U.S. Food and Drug Administration [FDA] Tox21 Assay Overview: Apoptosis is a process of programmed cell death and plays a central role in the development of multicellular organisms. It is a highly regulated process and induces cell death by activating caspases, which are the members of cysteine aspartic acid-specific protease (caspase) family. Caspases involved in apoptosis are classified by their mechanism of action as initiator caspases (caspase-2, -8, -9 and -10) and executioner caspases (caspase-3, -6, and -7). Inhibition of apoptosis results in number of cancers, autoimmune diseases, inflammatory diseases and viral infection. To identify small molecule compounds that induce apoptosis, a homogeneous, luminescent Caspase-Glo 3/7 assay was used. Wild type HepG2 cells were used to screen Tox21 libraries for identifying caspase-3/7 activity inducers. Also cytotoxicity of the compounds was tested in parallel by measuring the cell viability using CellTiter-Fluor assay system in the same wells.
# Tox21 Assay Protocol Summary: HepG2 cells were dispensed at 2,000 per well in 5uL of culture medium into white solid bottom 1536-well plates (Corning Life Sciences, Corning, NY) using a Multidrop Combi (Thermo Scientific, Waltham, MA) dispenser. The assay plates were incubated at 37 C and 5% CO2 for 5hr, and then 23nL of compounds dissolved in DMSO and positive control were transferred using a Pintool station ([…], San Diego, CA). The assay plates were incubated at 37C and 5% CO2 for 17hr. For cytotoxicity read, after 16hr incubation at 37C, 1uL CellTiter-Fluor reagent (Promega Corporation, Madison, WI) was added to each well of the assay plates using Flying Reagent Dispenser (FRD, Aurora Discovery, San Diego, CA). After 1hr incubation at 37C and 5% CO2, the fluorescence signal was quantified using a ViewLux plate reader (PerkinElmer, Shelton, CT).
# Potency is the fitted concentration of half-maximal effect.
SMILES,"activity change, negative = cytotoxicity",Potency
NCC(=O)O,4.32% [at 19 µM] (inactive),–
CCCCCC[C@@H](O)C/C=C\CCCCCCCC(=O)OC,–,inactive
C=CCOC(=O)CCC1CCCCC1,–,inactive
NCCCN1CCOCC1,–,inactive
COc1cc(Cl)c(OC)cc1N,–,inactive
O=C1c2ccccc2S(=O)(=O)N1CCCCN1CCN(c2ncccn2)CC1,–,inactive
CC/C=C\CCOC(=O)CC,–,inactive
CC(C)(C)Cl,–,inactive
CCN(CC)CCNC(=O)c1cc(Br)c(N)cc1OC,–,inactive
O=C1C(O)=C(O)C(=O)C(O)=C1O,–,inactive
CC[N+]1(CC)CCC(=C(c2ccccc2)c2ccccc2)C1C (stereo not given),–,inactive
Cc1ccc(C(C)OC(=O)C2(C)CCC(C(=O)O)C2(C)C)cc1 (stereo not given),–,inactive
CCCCCCCCCOS(=O)(=O)O,–,inactive
C1CCCNCCC1,–,inactive
C=C1[C@H]2CC[C@@H]3[C@H]2C(C)(C)CCC[C@]13C,–,inactive
CN1CCN(C(c2ccccc2)c2ccccc2)CC1,–,inactive
O=C(O)CNCC(=O)O,1.14% [at 8.39 µM] (inactive),–
C[C@@H]1C[C@H]2O[C@@]3(O[C@@H]2C(C)(C)O)[C@H](O)[C@@]2(C)[C@@H]4CC[C@H]5C(C)(C)[C@@H](O[C@@H]6OC[C@@H](O)[C@H](O)[C@H]6O)CC[C@@]56C[C@@]46CC[C@]2(C)[C@@H]13,–,inactive
O=C1CCC(=O)O1,–,inactive
O=CC1CC=CCC1 (stereo not given),–,inactive

SMILES,"activity change, negative = cytotoxicity",Potency
CCNc1cc(O)ccc1C,–,inactive
C=CC1CC2C=CC1C2 (stereo not given),–,inactive
CCC(CC)Nc1ccc(C)c(C)c1,–,inactive
C=CC(=O)OCCOc1ccccc1,–,inactive
CN(C)c1ccc(/C=C/c2ccc([N+](=O)[O-])cc2)cc1,14.3% [at 8.39 µM] (inactive),–
O=C(O)CC(=O)C(=O)O,–,inactive
Cc1c(N)cccc1[N+](=O)[O-],–,inactive
CC1=CC[C@H](C(C)C)C=C1,–,inactive
C[C@@H](c1ncncc1F)C(O)(Cn1cncn1)c1ccc(F)cc1F (stereo not given in full),–,inactive
Nc1ccc(N)c2c1C(=O)c1ccccc1C2=O,–,21.7 µM (active)
CC(C)(O)c1ccc(CNC(=O)c2cccnc2Oc2ccc(F)cc2)cc1,–,inactive
NS(=O)(=O)c1ccc(N2CCCCS2(=O)=O)cc1,–,inactive
CC1CCC(=O)C1=O (stereo not given),–,inactive
O=P(O)(OCc1ccccc1)OCc1ccccc1,–,inactive
CCc1cc(C2=C(C(=O)O)N(c3ccccc3C(F)(F)F)S(=O)(=O)c3ccccc32)cc2c1OCO2,–,15.2 µM (active)
O=C(O)C1(C(=O)O)CCC1.[NH2-].[NH2-].[Pt+2],–,inactive
CCCCCCCCCCCCCCCCOS(=O)(=O)O,–,inactive
C[C@H](CCC(=O)O)[C@H]1CC[C@H]2[C@@H]3CC[C@@H]4C[C@H](O)CC[C@]4(C)[C@H]3C[C@H](O)[C@]12C,–,54.6 µM (active)
CCC(=O)O[C@]1(C(=O)CCl)[C@@H](C)C[C@H]2[C@@H]3CCC4=CC(=O)C=C[C@]4(C)[C@@]3(F)[C@@H](O)C[C@@]21C,–,inactive
C[C@H]1C[C@H]2[C@@H]3CCC4=CC(=O)C=C[C@]4(C)[C@@]3(Cl)[C@@H](O)C[C@]2(C)[C@@]1(O)C(=O)CO,–,inactive

# From PubChem BioAssay (Tox21)
